Laboratory results reported in ChEMBL document CHEMBL2218924, “A broad activity screen in support of a chemogenomic map for kinase signalling research and drug discovery” (Biochem J, 2013).

Columns and labels:
[1] = molecular target: T1, CDK9/cyclin T1 (Homo sapiens) (UniProt O60563+P50750); conditions: at 1 µM
[2] = molecular target: T1, CDK9/cyclin T1 (Homo sapiens); conditions: at 10 µM
[3] = molecular target: T2, Serine/threonine-protein kinase Chk1 (Homo sapiens) (UniProt O14757); conditions: at 1 µM
T2 sequence (whole entry): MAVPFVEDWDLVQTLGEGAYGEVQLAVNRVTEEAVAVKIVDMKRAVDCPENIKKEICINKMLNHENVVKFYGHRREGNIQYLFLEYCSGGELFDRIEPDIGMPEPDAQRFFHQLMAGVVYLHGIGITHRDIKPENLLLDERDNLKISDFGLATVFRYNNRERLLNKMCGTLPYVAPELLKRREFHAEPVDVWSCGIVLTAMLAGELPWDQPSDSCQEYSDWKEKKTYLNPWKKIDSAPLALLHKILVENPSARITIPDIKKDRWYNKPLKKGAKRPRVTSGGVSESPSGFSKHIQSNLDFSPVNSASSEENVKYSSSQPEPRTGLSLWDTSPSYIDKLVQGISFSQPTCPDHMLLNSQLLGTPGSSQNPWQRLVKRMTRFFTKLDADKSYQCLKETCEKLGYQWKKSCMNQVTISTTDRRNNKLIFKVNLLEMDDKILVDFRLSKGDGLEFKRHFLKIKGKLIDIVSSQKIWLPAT

[4] = molecular target: T2, Serine/threonine-protein kinase Chk1 (Homo sapiens); conditions: at 10 µM
[5] = molecular target: Serine/threonine-protein kinase Chk2 (Homo sapiens) (UniProt O96017); conditions: at 1 µM
[6] = molecular target: Serine/threonine-protein kinase Chk2 (Homo sapiens) (UniProt O96017); conditions: at 10 µM
[7] = molecular target: Casein kinase I isoform gamma-1 (Homo sapiens) (UniProt Q9HCP0); conditions: at 1 µM
[8] = molecular target: Casein kinase I isoform gamma-1 (Homo sapiens) (UniProt Q9HCP0); conditions: at 10 µM
[9] = molecular target: Casein kinase I isoform delta (Homo sapiens) (UniProt P48730); conditions: at 1 µM
[10] = molecular target: Casein kinase I isoform delta (Homo sapiens) (UniProt P48730); conditions: at 10 µM

Sequence of Casein kinase I isoform gamma-1 (Homo sapiens) (Q9HCP0 whole entry, looked up, canonical isoform): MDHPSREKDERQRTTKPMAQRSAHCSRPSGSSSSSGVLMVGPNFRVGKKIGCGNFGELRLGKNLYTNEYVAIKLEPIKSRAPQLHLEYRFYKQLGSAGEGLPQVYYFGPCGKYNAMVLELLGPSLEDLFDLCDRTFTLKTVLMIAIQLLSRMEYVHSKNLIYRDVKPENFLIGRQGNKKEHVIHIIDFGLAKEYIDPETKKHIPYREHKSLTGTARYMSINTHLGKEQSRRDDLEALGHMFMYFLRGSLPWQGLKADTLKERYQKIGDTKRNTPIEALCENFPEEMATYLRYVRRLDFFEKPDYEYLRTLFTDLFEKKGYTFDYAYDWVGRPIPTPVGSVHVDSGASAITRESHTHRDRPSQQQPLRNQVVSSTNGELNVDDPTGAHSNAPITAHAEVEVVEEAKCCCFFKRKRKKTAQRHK
Sequence of Casein kinase I isoform delta (Homo sapiens) (P48730 whole entry, looked up, canonical isoform): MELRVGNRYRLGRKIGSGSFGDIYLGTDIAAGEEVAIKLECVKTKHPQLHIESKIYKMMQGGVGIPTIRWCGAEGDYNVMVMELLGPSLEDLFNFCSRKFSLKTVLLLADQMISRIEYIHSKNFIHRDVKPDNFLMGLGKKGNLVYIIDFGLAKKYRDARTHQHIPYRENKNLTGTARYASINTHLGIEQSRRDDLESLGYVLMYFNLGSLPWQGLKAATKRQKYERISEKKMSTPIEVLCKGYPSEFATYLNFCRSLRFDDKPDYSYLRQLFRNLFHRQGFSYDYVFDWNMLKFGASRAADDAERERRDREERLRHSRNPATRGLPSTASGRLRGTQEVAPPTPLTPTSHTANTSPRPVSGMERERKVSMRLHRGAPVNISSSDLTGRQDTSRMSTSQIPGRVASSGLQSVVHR
Sequence of Serine/threonine-protein kinase Chk2 (Homo sapiens) (O96017 whole entry, canonical isoform): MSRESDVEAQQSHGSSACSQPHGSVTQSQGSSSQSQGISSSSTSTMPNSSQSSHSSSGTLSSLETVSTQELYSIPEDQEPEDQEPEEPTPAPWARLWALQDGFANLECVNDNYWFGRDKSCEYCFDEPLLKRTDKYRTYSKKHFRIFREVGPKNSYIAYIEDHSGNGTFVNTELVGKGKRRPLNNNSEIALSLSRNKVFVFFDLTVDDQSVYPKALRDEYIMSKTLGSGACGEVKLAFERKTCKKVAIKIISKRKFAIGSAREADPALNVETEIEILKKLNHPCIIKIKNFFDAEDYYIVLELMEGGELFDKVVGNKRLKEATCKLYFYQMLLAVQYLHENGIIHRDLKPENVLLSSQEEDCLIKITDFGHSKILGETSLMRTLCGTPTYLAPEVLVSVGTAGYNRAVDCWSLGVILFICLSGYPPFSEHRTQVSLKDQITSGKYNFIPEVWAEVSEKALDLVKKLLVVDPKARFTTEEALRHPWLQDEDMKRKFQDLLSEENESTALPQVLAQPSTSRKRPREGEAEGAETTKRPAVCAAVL

Row | SMILES | residual activity [1] [%] | residual activity [2] [%] | residual activity [3] [%] | residual activity [4] [%] | residual activity [5] [%] | residual activity [6] [%] | residual activity [7] [%] | residual activity [8] [%] | residual activity [9] [%] | residual activity [10] [%]
1 | CCC(=O)Nc1ccc2ncnc(Nc3cccc(Br)c3)c2c1 | 102 | 86 | 85 | 87 | 95 | 87 | 87 | 95 | 97 | 100
2 | O=C1Nc2ccccc2/C1=C1/Nc2ccccc2/C1=N\OCCC(O)CO (stereo not given) | 12 | 7 | 68 | 33 | 26 | 3 | 102 | 55 | 35 | 9
3 | CC(=O)c1ccc(N2CCOCC2)cc1O | 85 | 74 | 96 | 93 | 94 | 91 | 97 | 97 | 89 | 94
4 | Nc1nc(Nc2ccc(S(N)(=O)=O)cc2)nn1C(=S)Nc1c(F)cccc1F | 0 | -1 | 0 | -1 | 4 | 0 | 4 | 1 | 59 | 16
5 | N#Cc1cnc2cnc(NCc3cccnc3)cc2c1Nc1ccc(F)c(Cl)c1 | 93 | 100 | 3 | 1 | 49 | 36 | – | 93 | 79 | 62
6 | CN(C)CCCn1cc(C2=C(c3c[nH]c4ccccc34)C(=O)NC2=O)c2ccccc21 | 17 | 3 | 54 | 17 | 52 | 16 | 107 | – | 90 | 79
7 | Cc1cccc(-c2[nH]c(C(C)(C)C)nc2-c2ccc3c(c2)OCO3)n1 | – | 98 | 88 | 92 | 91 | 97 | 101 | 100 | 69 | 33
8 | c1ccc(-c2n[nH]c3c2oc2ccccc23)cc1 | 88 | 78 | 86 | 89 | 85 | 57 | 87 | 73 | 75 | 33
9 | Cc1ccc(S(=O)(=O)/C=C/C#N)cc1 | 102 | 87 | 99 | 89 | 85 | 78 | 80 | 83 | 96 | 89
10 | O=C(Nc1cccc(Nc2nccc(Nc3cccc(C(F)(F)F)c3)n2)c1)C1CC1 | 89 | 79 | 72 | 77 | 81 | 48 | 93 | 94 | 82 | 78
11 | O=C(Nc1cccc(Nc2cc(Nc3cccc(C(F)(F)F)c3)ncn2)c1)C1CC1 | 85 | 62 | 89 | 86 | 97 | 74 | 85 | 66 | 85 | 54
12 | Nc1ccc2ncnc(NCCc3ccc(Oc4ccccc4)cc3)c2c1 | 94 | 107 | 94 | 72 | 52 | 17 | 87 | 82 | 77 | 53
13 | Nc1cccc(-c2cc3c(Oc4cccc(O)c4)ncnc3[nH]2)c1 | 31 | 5 | 45 | 11 | 54 | 12 | 86 | 49 | 86 | 44
14 | CO[C@@H]1[C@H](N(C)C(=O)c2ccccc2)C[C@H]2O[C@]1(C)n1c3ccccc3c3c4c(c5c6ccccc6n2c5c31)C(=O)NC4 | 70 | 58 | 59 | 65 | 79 | 54 | 66 | 49 | 80 | 69
15 | NC(=O)c1ccc2[nH]c(-c3ccc(Oc4ccc(Cl)cc4)cc3)nc2c1 | 81 | 78 | 91 | 97 | – | – | 78 | 57 | 83 | 83
16 | Nc1n[nH]c2nnc(-c3c(-c4ccccc4)nn4ccccc34)cc12 | 98 | 92 | 90 | 82 | 98 | 78 | 94 | 84 | 60 | 17
17 | N#C/C(=C(\N)Sc1ccc(N)cc1)c1ccccc1C(F)(F)F | 81 | 96 | 90 | 86 | 94 | 81 | 103 | 87 | 87 | 82
18 | COc1cc2ncnc(N3CCN(C(=O)Nc4ccc(Oc5ccccc5)cc4)CC3)c2cc1OC | 94 | 48 | 82 | 80 | 96 | 96 | 88 | 79 | 78 | 89

Row | SMILES | residual activity [1] [%] | residual activity [2] [%] | residual activity [3] [%] | residual activity [4] [%] | residual activity [5] [%] | residual activity [6] [%] | residual activity [7] [%] | residual activity [8] [%] | residual activity [9] [%] | residual activity [10] [%]
19 | O=[N+]([O-])c1ccc(-c2nc(-c3ccc(F)cc3)c(-c3ccncc3)[nH]2)cc1 | 103 | 24 | 102 | 92 | 97 | 84 | 75 | 88 | – | 4
20 | O=C1Nc2cc(Br)ccc2/C1=C1/Nc2ccccc2/C1=N\O | 32 | 42 | 45 | 19 | 18 | 3 | 64 | 73 | 51 | 17
21 | CC(C)n1cnc2c(NCc3ccccc3)nc(NCCCO)nc21 | 56 | 7 | 95 | 87 | 86 | 60 | 94 | 49 | 70 | 22
22 | Cc1cncc2cccc(S(=O)(=O)N3CCCN(C(=O)CN)C[C@H]3C)c12 | 92 | 71 | 88 | 93 | 80 | 83 | – | – | 83 | –
23 | Cc1cc(Nc2nc(-c3ccccc3)nc3ccccc23)n[nH]1 | 76 | 29 | 54 | 16 | 22 | 2 | – | 28 | 96 | 51
24 | CO[C@H]1[C@@H](OC)C[C@H](C)[C@@H](OC)C2=CC(=O)C=C(NC(=O)/C(C)=C/C=C/[C@H](OC)[C@@H](OC(N)=O)/C(C)=C/[C@@H]1C)C2=O | 100 | 83 | 96 | 87 | 91 | 89 | 91 | 94 | 90 | 81
25 | CN(C)c1ccc(/C=C2\C(=O)Nc3ccccc32)cc1 | 107 | 93 | 90 | 72 | 73 | 36 | 91 | 74 | 56 | 21
26 | O=C1c2ccccc2-[n+]2ccc3c([nH]c4ccccc43)c21 | 86 | 92 | 94 | 87 | 77 | 75 | 98 | 81 | 79 | 77
27 | COc1cc2ncc(-c3ccccc3)nc2cc1OC | – | – | 90 | 78 | 86 | 88 | 90 | 78 | 72 | 39
28 | COc1cc2ncnc(Nc3ccc(O)c(Br)c3)c2cc1OC | 91 | 41 | 80 | 70 | 46 | 11 | 90 | 41 | 81 | 38
29 | CC(C)n1cnc2/c(=N/c3cccc(Cl)c3)nc(NCCO)[nH]c21 | 63 | 24 | 38 | 25 | 64 | 21 | 8 | 0 | 37 | 7
30 | O=c1c2ccccc2[nH]c(=S)n1CCN1CCC(=C(c2ccc(F)cc2)c2ccc(F)cc2)CC1 | 100 | 97 | 95 | 104 | 93 | 85 | 82 | 78 | 80 | 63
31 | Cc1nc2cc3nc(-c4cccs4)cnc3cc2n1C | 109 | 102 | 101 | 108 | 86 | 101 | – | 89 | 95 | 67
32 | N#CC(C#N)=C(N)/C(C#N)=C/c1ccc(O)cc1 | – | 86 | 90 | 96 | 88 | 85 | 83 | 99 | 82 | 54
33 | COc1cc2ncnc(Nc3ccc(NC(=O)c4ccccc4)cc3)c2cc1OC | 111 | 100 | 97 | 99 | 34 | 8 | 92 | 78 | 79 | 69
34 | COc1ccc(CNc2nc(N(CCO)CCO)nc3c2ncn3C(C)C)cc1 | 29 | 0 | 93 | 87 | 77 | 33 | 67 | 29 | 40 | 6
35 | CO[C@H]1C[C@@H]2CC[C@@H](C)[C@@](O)(O2)C(=O)C(=O)N2CCCC[C@H]2C(=O)O[C@H]([C@H](C)C[C@@H]2CC[C@@H](O)[C@H](OC)C2)CC(=O)[C@H](C)/C=C(\C)[C@@H](O)[C@@H](OC)C(=O)[C@H](C)C[C@H](C)/C=C/C=C/C=C/1C | 120 | 98 | 77 | – | 98 | 85 | 87 | 101 | 84 | 109
